# Assay results as given in article PMC7862700, “An all-to-all approach to the identification of sequence-specific readers for epigenetic DNA modifications on cytosine”.
# Columns and labels:
# Experiment in all cases: DAPPL (digital affinity profiling via proximity ligation, sequencing); 10 mM Tris-HCl pH 7.5, 50 mM NaCl, 1 mM DTT, 4% glycerol, room temperature, 30 min; GST-TFs on glutathione beads, 16-mer random dsDNA library, 0.1% formaldehyde crosslink after washing; high values mean tight binding
# FLI1 = biological target: T1, FLI1 (Homo sapiens, UniProt Q01543 1-452); details: protein: recombinant; tags: N-terminal GST; dsDNA, one strand shown
# T1 sequence: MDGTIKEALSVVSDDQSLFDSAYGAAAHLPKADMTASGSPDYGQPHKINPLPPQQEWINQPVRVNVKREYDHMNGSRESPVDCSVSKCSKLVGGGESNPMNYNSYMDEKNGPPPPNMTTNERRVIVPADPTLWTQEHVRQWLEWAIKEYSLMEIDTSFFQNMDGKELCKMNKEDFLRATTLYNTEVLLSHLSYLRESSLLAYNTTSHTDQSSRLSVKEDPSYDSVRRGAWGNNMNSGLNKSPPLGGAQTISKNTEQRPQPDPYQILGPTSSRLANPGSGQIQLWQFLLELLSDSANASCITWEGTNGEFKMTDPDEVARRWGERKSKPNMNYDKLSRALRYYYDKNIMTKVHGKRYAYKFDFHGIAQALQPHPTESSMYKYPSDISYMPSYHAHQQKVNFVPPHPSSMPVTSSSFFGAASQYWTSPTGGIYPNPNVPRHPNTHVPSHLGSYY
# Summary of the method: (§1)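 Yeast served to express human transcription factors as GST fusions, which were then captured on glutathione beads and labelled with DNA barcodes. Pooled with a tag-only sample, they were incubated with 200 nmole of a 16-mer random double-stranded DNA library for 30 min at room temperature in Tris/NaCl/DTT/glycerol buffer, washed, crosslinked with 0.1% formaldehyde, ligated by proximity, amplified by PCR and sequenced. Dividing each hexamer's read frequency for a factor by its frequency for the tag-only sample gives the binding signal.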
# ELK1 = biological target: T2, ELK1 (Homo sapiens, UniProt P19419 1-428); details: protein: recombinant; tags: N-terminal GST; dsDNA, one strand shown
# T2 sequence: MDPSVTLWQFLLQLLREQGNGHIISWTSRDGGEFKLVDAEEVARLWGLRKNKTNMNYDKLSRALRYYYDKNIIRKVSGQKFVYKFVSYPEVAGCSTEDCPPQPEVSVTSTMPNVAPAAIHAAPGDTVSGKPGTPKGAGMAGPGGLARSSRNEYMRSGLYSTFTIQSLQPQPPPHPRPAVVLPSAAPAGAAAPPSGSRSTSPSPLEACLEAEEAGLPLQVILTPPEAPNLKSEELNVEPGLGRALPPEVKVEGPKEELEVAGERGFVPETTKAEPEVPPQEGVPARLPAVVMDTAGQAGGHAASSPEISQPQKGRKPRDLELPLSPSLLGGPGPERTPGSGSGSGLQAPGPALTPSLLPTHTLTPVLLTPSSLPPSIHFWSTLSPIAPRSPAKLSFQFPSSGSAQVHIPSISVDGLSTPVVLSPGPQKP
# Summary of the method: as §1
# GABPA = biological target: T3, GABPA (Homo sapiens, UniProt Q06546 1-454); details: protein: recombinant; tags: N-terminal GST; dsDNA, one strand shown
# T3 sequence: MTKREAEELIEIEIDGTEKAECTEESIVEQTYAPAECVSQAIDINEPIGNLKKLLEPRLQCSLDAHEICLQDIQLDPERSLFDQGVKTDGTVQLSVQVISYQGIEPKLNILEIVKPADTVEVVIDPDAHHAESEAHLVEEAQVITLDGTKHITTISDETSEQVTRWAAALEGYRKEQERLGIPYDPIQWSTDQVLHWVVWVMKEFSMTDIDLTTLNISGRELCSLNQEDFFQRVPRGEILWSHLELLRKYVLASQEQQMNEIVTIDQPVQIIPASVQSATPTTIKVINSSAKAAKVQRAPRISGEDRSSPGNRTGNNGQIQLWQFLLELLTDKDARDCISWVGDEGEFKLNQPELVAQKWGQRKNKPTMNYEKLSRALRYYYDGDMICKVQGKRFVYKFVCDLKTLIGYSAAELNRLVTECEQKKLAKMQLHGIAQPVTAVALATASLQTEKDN
# Summary of the method: as §1
# ERG = biological target: T4, ERG (Homo sapiens, UniProt P11308 1-479); details: protein: recombinant; tags: N-terminal GST; dsDNA, one strand shown
# T4 sequence: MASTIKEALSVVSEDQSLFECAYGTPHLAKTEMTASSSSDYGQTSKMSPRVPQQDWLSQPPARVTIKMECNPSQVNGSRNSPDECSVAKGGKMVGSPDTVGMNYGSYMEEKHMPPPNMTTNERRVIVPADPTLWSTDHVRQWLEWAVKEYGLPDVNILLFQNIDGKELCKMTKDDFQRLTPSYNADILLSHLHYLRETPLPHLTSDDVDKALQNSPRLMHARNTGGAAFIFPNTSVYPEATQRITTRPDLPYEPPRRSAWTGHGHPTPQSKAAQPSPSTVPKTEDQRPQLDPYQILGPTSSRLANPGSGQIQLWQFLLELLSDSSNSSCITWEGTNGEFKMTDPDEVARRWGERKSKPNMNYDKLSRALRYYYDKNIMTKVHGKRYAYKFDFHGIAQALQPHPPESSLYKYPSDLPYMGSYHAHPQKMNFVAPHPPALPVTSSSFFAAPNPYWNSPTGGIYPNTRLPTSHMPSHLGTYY
# Summary of the method: as §1
# ELF1 = ELF1 (Homo sapiens, UniProt P32519 1-619); details: protein: recombinant; tags: N-terminal GST; dsDNA, one strand shown
# Summary of the method: as §1
# EHF = biological target: T5, EHF (Homo sapiens, UniProt Q9NZC4 1-300); details: protein: recombinant; tags: N-terminal GST; dsDNA, one strand shown
# T5 sequence: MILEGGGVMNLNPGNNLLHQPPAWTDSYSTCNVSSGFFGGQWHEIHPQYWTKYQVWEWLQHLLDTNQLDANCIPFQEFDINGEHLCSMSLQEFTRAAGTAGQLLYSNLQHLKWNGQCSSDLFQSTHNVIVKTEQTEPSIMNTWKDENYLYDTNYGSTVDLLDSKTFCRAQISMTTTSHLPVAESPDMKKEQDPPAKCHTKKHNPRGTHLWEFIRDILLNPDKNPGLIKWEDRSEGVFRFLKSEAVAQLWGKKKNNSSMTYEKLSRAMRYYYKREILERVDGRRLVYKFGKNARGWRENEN
# Summary of the method: as §1
# SPI1 = SPI1 (Homo sapiens, UniProt P17947 1-270); details: protein: recombinant; tags: N-terminal GST; dsDNA, one strand shown
# Summary of the method: as §1
# SPIB = SPIB (Homo sapiens, UniProt Q01892 1-262); details: protein: recombinant; tags: N-terminal GST; dsDNA, one strand shown
# Summary of the method: as §1
# ELK3 = biological target: T6, ELK3 (Homo sapiens, UniProt P41970 1-407); details: protein: recombinant; tags: N-terminal GST; dsDNA, one strand shown
# T6 sequence: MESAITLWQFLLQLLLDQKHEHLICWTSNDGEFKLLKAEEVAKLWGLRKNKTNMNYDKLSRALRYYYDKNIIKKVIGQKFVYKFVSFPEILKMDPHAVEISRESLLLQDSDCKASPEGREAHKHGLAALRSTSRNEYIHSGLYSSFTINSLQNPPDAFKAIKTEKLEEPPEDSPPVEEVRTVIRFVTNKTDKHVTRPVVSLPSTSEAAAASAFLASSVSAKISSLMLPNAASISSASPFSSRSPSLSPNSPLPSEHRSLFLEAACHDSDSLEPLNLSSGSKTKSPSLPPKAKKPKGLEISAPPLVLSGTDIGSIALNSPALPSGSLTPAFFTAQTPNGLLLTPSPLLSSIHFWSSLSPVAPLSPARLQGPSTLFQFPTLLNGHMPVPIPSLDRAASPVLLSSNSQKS
# Summary of the method: as §1
# FEV = biological target: T7, FEV (Homo sapiens, UniProt Q99581 1-238); details: protein: recombinant; tags: N-terminal GST; dsDNA, one strand shown
# T7 sequence: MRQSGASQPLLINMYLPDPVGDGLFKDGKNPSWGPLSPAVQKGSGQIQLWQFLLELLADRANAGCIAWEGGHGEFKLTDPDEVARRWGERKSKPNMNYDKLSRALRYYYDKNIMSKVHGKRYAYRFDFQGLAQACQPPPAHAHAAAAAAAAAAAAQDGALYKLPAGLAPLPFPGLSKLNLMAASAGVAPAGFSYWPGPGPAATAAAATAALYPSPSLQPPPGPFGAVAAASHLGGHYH
# Summary of the method: as §1
# ETV5 = ETV5 (Homo sapiens, UniProt P41161 1-510); details: protein: recombinant; tags: N-terminal GST; dsDNA, one strand shown
# Summary of the method: as §1
# HSF1 = HSF1 (Homo sapiens, UniProt Q00613 1-529); details: protein: recombinant; tags: N-terminal GST; chain copies: 3; dsDNA, one strand shown
# Summary of the method: as §1
# SPIC = biological target: T8, SPIC (Homo sapiens, UniProt Q8N5J4 1-248); details: protein: recombinant; tags: N-terminal GST; dsDNA, one strand shown
# T8 sequence: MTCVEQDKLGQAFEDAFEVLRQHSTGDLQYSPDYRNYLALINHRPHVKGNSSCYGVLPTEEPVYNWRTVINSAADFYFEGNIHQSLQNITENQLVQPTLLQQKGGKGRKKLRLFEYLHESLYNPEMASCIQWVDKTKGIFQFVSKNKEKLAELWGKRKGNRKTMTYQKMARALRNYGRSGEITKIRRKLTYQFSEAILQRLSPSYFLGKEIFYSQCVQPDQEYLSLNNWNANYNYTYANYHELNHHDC
# Summary of the method: as §1
# ELF4 = ELF4 (Homo sapiens, UniProt Q99607 1-663); details: protein: recombinant; tags: N-terminal GST; dsDNA, one strand shown
# Summary of the method: as §1
# ELK4 = biological target: T9, ELK4 (Homo sapiens, UniProt P28324-2 1-405); details: protein: recombinant; tags: N-terminal GST; dsDNA, one strand shown
# T9 sequence: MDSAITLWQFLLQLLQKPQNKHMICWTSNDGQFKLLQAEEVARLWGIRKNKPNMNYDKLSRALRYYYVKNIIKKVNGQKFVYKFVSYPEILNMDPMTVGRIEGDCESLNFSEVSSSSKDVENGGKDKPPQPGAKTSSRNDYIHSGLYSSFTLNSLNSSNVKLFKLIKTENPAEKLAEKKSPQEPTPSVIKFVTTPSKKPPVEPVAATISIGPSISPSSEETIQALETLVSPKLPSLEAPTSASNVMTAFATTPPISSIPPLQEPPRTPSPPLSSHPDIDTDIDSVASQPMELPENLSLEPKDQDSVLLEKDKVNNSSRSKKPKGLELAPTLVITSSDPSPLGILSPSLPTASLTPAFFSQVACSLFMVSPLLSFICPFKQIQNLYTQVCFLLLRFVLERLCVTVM
# Summary of the method: as §1
# ETV2 = biological target: T10, ETV2 (Homo sapiens, UniProt O00321 1-342); details: protein: recombinant; tags: N-terminal GST; dsDNA, one strand shown
# T10 sequence: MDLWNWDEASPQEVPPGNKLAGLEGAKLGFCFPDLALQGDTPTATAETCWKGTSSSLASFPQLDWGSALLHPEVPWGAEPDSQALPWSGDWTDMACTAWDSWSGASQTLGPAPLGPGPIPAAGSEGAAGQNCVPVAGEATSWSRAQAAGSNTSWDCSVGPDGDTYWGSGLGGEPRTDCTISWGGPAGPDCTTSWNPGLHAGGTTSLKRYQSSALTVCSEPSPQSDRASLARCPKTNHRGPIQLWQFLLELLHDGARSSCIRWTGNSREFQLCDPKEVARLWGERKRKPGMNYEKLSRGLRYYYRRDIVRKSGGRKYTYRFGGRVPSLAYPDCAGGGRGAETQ
# Summary of the method: as §1
# ELF3 = biological target: T11, ELF3 (Homo sapiens, UniProt P78545 1-371); details: protein: recombinant; tags: N-terminal GST; dsDNA, one strand shown
# T11 sequence: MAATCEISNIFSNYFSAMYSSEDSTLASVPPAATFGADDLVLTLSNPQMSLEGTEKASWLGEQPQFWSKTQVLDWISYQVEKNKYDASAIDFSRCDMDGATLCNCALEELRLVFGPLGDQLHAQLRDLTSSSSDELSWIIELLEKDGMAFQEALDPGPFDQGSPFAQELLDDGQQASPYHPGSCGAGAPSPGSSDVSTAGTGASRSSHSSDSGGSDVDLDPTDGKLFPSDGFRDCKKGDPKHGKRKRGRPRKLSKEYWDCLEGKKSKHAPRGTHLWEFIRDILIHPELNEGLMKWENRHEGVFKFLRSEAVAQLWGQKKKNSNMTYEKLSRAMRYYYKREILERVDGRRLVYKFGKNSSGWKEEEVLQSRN
# Summary of the method: as §1
# CRX = CRX (Homo sapiens, UniProt O43186 1-299); details: protein: recombinant; tags: N-terminal GST; dsDNA, one strand shown
# Summary of the method: as §1
# ETV1 = ETV1 (Homo sapiens, UniProt P50549 1-477); details: protein: recombinant; tags: N-terminal GST; dsDNA, one strand shown
# Summary of the method: as §1
# Chain of SPIB (Q01892 whole entry): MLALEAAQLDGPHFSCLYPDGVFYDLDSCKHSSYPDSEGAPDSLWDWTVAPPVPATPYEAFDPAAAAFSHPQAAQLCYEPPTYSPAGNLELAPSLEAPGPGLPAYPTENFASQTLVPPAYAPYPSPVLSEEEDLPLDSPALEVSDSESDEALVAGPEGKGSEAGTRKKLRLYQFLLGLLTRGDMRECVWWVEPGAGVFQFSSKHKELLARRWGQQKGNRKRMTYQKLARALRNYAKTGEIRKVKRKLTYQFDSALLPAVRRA
# Chain of ELF1 (P32519 whole entry): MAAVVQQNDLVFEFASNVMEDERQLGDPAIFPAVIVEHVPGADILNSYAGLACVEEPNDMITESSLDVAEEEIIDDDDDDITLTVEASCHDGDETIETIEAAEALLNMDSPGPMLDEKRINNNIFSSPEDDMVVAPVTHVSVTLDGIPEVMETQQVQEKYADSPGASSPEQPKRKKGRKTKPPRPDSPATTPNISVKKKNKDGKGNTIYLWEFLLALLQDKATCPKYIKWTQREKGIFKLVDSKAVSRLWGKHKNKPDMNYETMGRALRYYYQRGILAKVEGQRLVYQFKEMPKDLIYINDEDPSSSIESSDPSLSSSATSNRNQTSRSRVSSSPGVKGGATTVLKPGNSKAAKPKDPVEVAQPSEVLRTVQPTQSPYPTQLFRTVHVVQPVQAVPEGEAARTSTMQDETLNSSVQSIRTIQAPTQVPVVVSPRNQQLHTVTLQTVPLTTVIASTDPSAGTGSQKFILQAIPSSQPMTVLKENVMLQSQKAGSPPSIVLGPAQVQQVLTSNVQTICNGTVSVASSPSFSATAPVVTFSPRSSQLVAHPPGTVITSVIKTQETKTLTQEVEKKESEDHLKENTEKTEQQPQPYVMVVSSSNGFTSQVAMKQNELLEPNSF
# Chain of CRX (O43186 whole entry): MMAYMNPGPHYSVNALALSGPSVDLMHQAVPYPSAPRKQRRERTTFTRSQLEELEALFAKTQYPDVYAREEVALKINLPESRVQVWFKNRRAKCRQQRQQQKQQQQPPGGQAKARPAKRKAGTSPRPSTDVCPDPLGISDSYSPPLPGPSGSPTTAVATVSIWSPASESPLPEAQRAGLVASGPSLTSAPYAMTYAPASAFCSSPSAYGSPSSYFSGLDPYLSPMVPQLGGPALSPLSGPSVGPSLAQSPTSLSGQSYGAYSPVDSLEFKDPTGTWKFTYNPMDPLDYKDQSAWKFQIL
# Chain of ETV1 (P50549 whole entry): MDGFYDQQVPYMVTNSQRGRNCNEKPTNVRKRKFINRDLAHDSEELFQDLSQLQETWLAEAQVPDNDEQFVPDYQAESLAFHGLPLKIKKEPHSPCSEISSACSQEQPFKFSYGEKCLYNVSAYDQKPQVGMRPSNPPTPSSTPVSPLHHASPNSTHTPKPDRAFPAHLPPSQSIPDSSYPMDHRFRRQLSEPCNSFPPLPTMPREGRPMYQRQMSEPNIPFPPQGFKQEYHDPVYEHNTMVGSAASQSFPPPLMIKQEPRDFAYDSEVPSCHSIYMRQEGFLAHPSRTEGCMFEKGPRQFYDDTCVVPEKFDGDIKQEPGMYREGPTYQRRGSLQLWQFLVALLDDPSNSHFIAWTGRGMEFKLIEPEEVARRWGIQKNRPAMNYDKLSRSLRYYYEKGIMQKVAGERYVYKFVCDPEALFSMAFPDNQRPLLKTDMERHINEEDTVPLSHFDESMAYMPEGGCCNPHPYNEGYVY
# Chain of ETV5 (P41161 whole entry): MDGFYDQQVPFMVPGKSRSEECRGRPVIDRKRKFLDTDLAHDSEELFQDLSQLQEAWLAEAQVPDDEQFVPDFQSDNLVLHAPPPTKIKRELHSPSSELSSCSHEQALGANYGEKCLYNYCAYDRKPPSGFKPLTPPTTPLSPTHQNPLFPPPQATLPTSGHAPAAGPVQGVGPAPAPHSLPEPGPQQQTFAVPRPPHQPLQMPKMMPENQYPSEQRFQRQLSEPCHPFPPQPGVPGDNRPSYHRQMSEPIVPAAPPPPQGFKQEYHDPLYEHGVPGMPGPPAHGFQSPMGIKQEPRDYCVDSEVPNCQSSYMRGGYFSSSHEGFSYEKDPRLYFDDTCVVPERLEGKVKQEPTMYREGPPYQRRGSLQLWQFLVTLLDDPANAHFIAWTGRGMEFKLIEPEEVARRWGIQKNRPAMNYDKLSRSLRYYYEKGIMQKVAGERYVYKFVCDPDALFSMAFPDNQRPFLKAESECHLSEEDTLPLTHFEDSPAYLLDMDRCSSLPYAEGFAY
# Chain of ELF4 (Q99607 whole entry): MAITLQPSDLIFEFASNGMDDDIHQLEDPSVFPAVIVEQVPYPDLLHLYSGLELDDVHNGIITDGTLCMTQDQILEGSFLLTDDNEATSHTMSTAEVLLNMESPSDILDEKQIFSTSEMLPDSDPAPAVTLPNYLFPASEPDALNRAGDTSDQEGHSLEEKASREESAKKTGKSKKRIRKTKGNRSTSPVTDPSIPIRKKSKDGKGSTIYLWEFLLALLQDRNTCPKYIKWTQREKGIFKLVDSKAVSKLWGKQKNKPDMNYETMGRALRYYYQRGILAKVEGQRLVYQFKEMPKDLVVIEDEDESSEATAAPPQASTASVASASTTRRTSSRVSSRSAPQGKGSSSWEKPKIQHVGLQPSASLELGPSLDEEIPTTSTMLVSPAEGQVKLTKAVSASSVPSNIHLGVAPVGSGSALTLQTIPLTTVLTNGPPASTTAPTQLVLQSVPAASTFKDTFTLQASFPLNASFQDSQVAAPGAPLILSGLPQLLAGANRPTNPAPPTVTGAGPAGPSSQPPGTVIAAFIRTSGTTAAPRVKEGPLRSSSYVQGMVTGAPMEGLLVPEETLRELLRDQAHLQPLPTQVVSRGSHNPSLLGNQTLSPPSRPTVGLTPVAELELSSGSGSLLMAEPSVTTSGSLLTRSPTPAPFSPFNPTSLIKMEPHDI
# Chain of HSF1 (Q00613 whole entry): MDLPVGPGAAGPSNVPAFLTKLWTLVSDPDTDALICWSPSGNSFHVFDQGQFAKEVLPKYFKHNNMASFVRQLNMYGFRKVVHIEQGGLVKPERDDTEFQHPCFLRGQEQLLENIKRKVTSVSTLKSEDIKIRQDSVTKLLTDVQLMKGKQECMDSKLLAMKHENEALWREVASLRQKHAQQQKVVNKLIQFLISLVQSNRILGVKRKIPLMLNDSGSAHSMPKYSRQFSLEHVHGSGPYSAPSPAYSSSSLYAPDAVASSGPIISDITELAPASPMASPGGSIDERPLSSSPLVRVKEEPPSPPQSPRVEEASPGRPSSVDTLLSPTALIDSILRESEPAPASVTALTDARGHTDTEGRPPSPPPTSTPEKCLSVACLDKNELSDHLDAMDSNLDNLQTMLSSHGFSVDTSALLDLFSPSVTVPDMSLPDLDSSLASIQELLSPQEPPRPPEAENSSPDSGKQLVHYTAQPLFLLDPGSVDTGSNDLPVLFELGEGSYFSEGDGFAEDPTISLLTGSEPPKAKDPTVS
sequence,measurement,setting,value
CTACGG,binding signal,FLI1,"1.19 fold enrichment (6-mer frequency, TF over GST control)"
same,binding signal,ELK1,"1.27 fold enrichment (6-mer frequency, TF over GST control)"
same,binding signal,GABPA,"1.22 fold enrichment (6-mer frequency, TF over GST control)"
same,binding signal,ERG,"1.21 fold enrichment (6-mer frequency, TF over GST control)"
same,binding signal,ELF1,"1.29 fold enrichment (6-mer frequency, TF over GST control)"
same,binding signal,EHF,"1.31 fold enrichment (6-mer frequency, TF over GST control)"
same,binding signal,SPI1,"1.24 fold enrichment (6-mer frequency, TF over GST control)"
same,binding signal,SPIB,"1.28 fold enrichment (6-mer frequency, TF over GST control)"
same,binding signal,ELK3,"1.24 fold enrichment (6-mer frequency, TF over GST control)"
same,binding signal,FEV,"1.28 fold enrichment (6-mer frequency, TF over GST control)"
same,binding signal,ETV5,"1.21 fold enrichment (6-mer frequency, TF over GST control)"
same,binding signal,HSF1,"1.03 fold enrichment (6-mer frequency, TF over GST control)"
same,binding signal,SPIC,"1.08 fold enrichment (6-mer frequency, TF over GST control)"
same,binding signal,ELF4,"1.22 fold enrichment (6-mer frequency, TF over GST control)"
same,binding signal,ELK4,"1.37 fold enrichment (6-mer frequency, TF over GST control)"
same,binding signal,ETV2,"1.29 fold enrichment (6-mer frequency, TF over GST control)"
same,binding signal,ELF3,"1.38 fold enrichment (6-mer frequency, TF over GST control)"
same,binding signal,CRX,"1.08 fold enrichment (6-mer frequency, TF over GST control)"
same,binding signal,ETV1,"1.34 fold enrichment (6-mer frequency, TF over GST control)"
